“And” between values parts separate entries of the source, which are not always exact repeats. Equal entries are not always repeated. Results filed as inconclusive are left out. The source holds several records for some structures; these can differ, active in one and inactive in another. The source made the active and inactive calls. Unless noted, calls come from the whole dose curve; as a rule, active = well fitted curve in the direction sought with a large enough effect in the repeat runs; inconclusive = weak or mixed curves; inactive = no such curve, though single readings can be large; an effect the other way counts as inactive or inconclusive.
Assays:
[1] = qHTS assay to identify small molecule agonists of the hypoxia (HIF-1) signaling pathway (AID 1224846; active = well fitted activation curve with a large enough effect in the signal ratio in the repeat runs, not every such curve was filed as active; the % refers to the signal ratio)
Outline: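 Compounds from the Tox21 10K library, dissolved in DMSO, are tested for induction of a hypoxia response element–controlled beta-lactamase reporter in ME-180 cells. Exposure lasts 17 hrs at 37C after a 5 hr settling period, followed by CCF4-AM FRET substrate.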

[2] = qHTS assay to identify small molecule agonists of H2AX - cell viability counter screen (AID 1224847; calls by dose curve; note: nearly all actives have a fitted effect of over 30% in size; note: potency is the fitted concentration of half-maximal effect)
Outline: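 Viability of CHO-K1 (wild type) cells after 3 hr compound exposure was measured by CellTiter-Glo luminescence.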

[3] = qHTS assay to identify small molecule antagonists of the estrogen related receptor (ERR) signaling pathway from Tox21 library (AID 1224848); note: nearly all actives have a fitted effect of over 50% in size; note: potency is the fitted concentration of half-maximal effect
Outline: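 Compounds dissolved in DMSO are pin-transferred onto ERR reporter cells (2,000 per well) that have settled for 6 h at 37 C. Plates then incubate 18 h at 37 C before ONE-Glo luciferase reagent and a luminescence read 30 min later.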

[4] = qHTS assay to identify small molecule agonists of the estrogen related receptor (ERR) signaling pathway from Tox21 library (AID 1224849; calls by dose curve; note: nearly all actives have a fitted effect of over 15% in size); conditions: ERR reporter cell line, ONE-Glo luciferase, 18 h; at 92.4 µM (top of the series) unless noted
Outline: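 Cells carrying the ERR reporter were plated and allowed to settle for 6 h, exposed to library compounds for 18 h at 37 C, then lysed with ONE-Glo and luminescence measured.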

[5] = qHTS RealTime-Glo MT Cell Viability Assay in HEK293 cells - 32 hour (AID 1224868); note: nearly all actives have a fitted effect of over 50% in size; note: potency is the fitted concentration of half-maximal effect
Outline: (§1)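 Assay medium contained NanoLuc luciferase plus cell-permeant prosubstrate, added with HEK293 cells at 600 cells/well. After 5 h at 37 C/5% CO2 compounds were added; plates stayed at 37 C for 40 h with serial luminescence reads.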

[6] = qHTS RealTime-Glo MT Cell Viability Assay in HepG2 cells - 40 hour (AID 1224870); note: nearly all actives have a fitted effect of over 50% in size
Outline: (§2)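 HepG2 cells (600/well) mixed with RealTime-Glo MT reagent, settled 5 h at 37 C/5% CO2 before compound addition. Nonlytic NanoLuc luminescence from viable-cell prosubstrate reduction read repeatedly during 40 h treatment at 37 C.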

[7] = A CellTox Green Cytotoxicity Assay to monitor cytotoxicity in HEK293 cells - 40 hour (AID 1224871); note: nearly all actives have a fitted effect of over 45% in size; note: potency is the fitted concentration of half-maximal effect
Outline: (§3)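 Cells (HEK293, 600/well) and dye reagent are dispensed together. After 5 h at 37 C, 23 nL compound is pinned in. Plates stay at 37 C for 40 h with fluorescence read at 0h, 8h, 16h, 24h, 32h and 40h.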

[8] = qHTS RealTime-Glo MT Cell Viability Assay in HEK293 cells - 16 hour (AID 1224872); note: nearly all actives have a fitted effect of over 50% in size; note: potency is the fitted concentration of half-maximal effect
Outline: as §1

[9] = qHTS RealTime-Glo MT Cell Viability Assay in HepG2 cells - 8 hour (AID 1224873); note: nearly all actives have a fitted effect of over 55% in size
Outline: as §2

[10] = A CellTox Green Cytotoxicity Assay to monitor cytotoxicity in HepG2 cells - 16 hour (AID 1224876); note: nearly all actives have a fitted effect of over 45% in size
Outline: (§4)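 Cells and non-lytic dye reagent are dispensed together (600 HepG2 cells/well) and incubated 5 h before DMSO compound transfer. Kinetic fluorescence is then recorded in the same wells during 40 h at 37 C.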

[11] = qHTS RealTime-Glo MT Cell Viability Assay in HepG2 cells - 32 hour (AID 1224877); note: nearly all actives have a fitted effect of over 55% in size
Outline: (§5)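 qHTS, HepG2, 600 cells/well, RealTime-Glo (NanoLuc + prosubstrate) added with cells; 5 h preincubation; DMSO compound addition; 37 C; luminescence at 0/8/16/24/32/40 h.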

[12] = A CellTox Green Cytotoxicity Assay to monitor cytotoxicity in HepG2 cells - 24 hour (AID 1224878); note: nearly all actives have a fitted effect of over 45% in size
Outline: as §4

[13] = A CellTox Green Cytotoxicity Assay to monitor cytotoxicity in HepG2 cells - 40 hour (AID 1224879); note: nearly all actives have a fitted effect of over 40% in size; note: potency is the fitted concentration of half-maximal effect
Outline: as §4

[14] = qHTS RealTime-Glo MT Cell Viability Assay in HEK293 cells - 0 hour (AID 1224880); note: top concentration of the series differs between compounds; nearly all actives have a fitted effect of over 45% in size
Outline: (§6)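 Real-time viability in HEK293: signal arises when living cells convert a prosubstrate for NanoLuc in the medium, so luminescence tracks viable cell number. Compound (23 nL, DMSO) added 5 h post-seeding; kinetic reads at 0–40 h, 37 C.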

[15] = A CellTox Green Cytotoxicity Assay to monitor cytotoxicity in HEK293 cells - 32 hour (AID 1224881); note: nearly all actives have a fitted effect of over 40% in size; note: potency is the fitted concentration of half-maximal effect
Outline: as §3

[16] = A CellTox Green Cytotoxicity Assay to monitor cytotoxicity in HepG2 cells - 0 hour (AID 1224882); note: nearly all actives have a fitted effect of over 35% in size
Outline: as §4

[17] = A CellTox Green Cytotoxicity Assay to monitor cytotoxicity in HEK293 cells - 0 hour (AID 1224869); note: nearly all actives have a fitted effect of over 50% in size
Outline: as §3

[18] = A CellTox Green Cytotoxicity Assay to monitor cytotoxicity in HEK293 cells - 24 hour (AID 1224875); note: nearly all actives have a fitted effect of over 45% in size
Outline: as §3

[19] = qHTS RealTime-Glo MT Cell Viability Assay in HepG2 cells - 24 hour (AID 1224867); note: nearly all actives have a fitted effect of over 50% in size
Outline: as §5

[20] = qHTS RealTime-Glo MT Cell Viability Assay in HEK293 cells - 40 hour (AID 1224874); conditions: RealTime-Glo luminescence; max response: stronger effect = lower value; note: nearly all actives have a fitted effect of over 50% in size; note: potency is the fitted concentration of half-maximal effect
Outline: as §6
% is set by controls: 0 for no effect and ±100 for the full control effect.

C=CCOC(N)=O
inactive: outcome [1] | Potency [2] | Potency [3] | activity change, positive = activation [4] 2.68% | Potency [5] | Potency [6] | Potency [7] | Potency [8] | Potency [9] | Potency [10] | Potency [11] | Potency [12] | Potency [13] | Potency [14] | Potency [15] | Potency [16]

CCCCOCN(C(=O)CCl)c1c(CC)cccc1CC
active: Potency [2] 101 µM | Potency [3] 27.3 µM
inactive: outcome [1] | activity change, positive = activation [4] -62.9% | Potency [5] | Potency [17] | Potency [6] | Potency [8] | Potency [18] | Potency [10] | Potency [12] | Potency [14] | Potency [15] | Potency [16]

CCOCCOC(C)=O
inactive: outcome [1] | Potency [2] | Potency [3] | Potency [19] | Potency [5] | Potency [17] | Potency [6] | Potency [7] | Potency [8] | Potency [9] | Potency [10] | Potency [11] | Potency [12] | Potency [13] | Potency [14] | Potency [15] | Potency [16]

CC(c1ccc(O)cc1)c1ccc(O)cc1
45.9 µM (active) and inactive: Potency [8]
inactive: outcome [1] | Potency [2] | Potency [3] | activity change, positive = activation [4] -56.9% and -6.34% | Potency [17] | Potency [6] | Potency [9] | Potency [18] | Potency [10] | Potency [11] | Potency [12] | Potency [13] | Potency [14] | Potency [15] | Potency [16]
active: Potency [5] 45.9 µM

c1ccc(OCC2CO2)cc1 (configuration not stated)
inactive: outcome [1] | Potency [2] | Potency [19] | Potency [5] | Potency [17] | Potency [6] | Potency [7] | Potency [8] | Potency [9] | max response [20] 7.88% | Potency [10] | Potency [12] | Potency [13] | Potency [14] | Potency [15] | Potency [16]

BrCC(Br)c1ccccc1 (configuration not stated)
inactive: outcome [1] | Potency [2] | Potency [19] | Potency [5] | Potency [17] | Potency [6] | Potency [7] | Potency [8] | Potency [9] | Potency [18] | Potency [10] | Potency [12] | Potency [13] | Potency [14] | Potency [15] | Potency [16]

O=[N+]([O-])c1ccc(Oc2ccc(C(F)(F)F)cc2[N+](=O)[O-])cc1
active: Potency [5] 19.5 µM | Potency [8] 19.5 µM
inactive: outcome [1] | Potency [2] | activity change, positive = activation [4] -23.5% | Potency [19] | Potency [6] | Potency [10] | Potency [11] | Potency [12] | Potency [13] | Potency [14] | Potency [15] | Potency [16]

Cc1cccc(OP(=O)(Oc2cccc(C)c2)Oc2cccc(C)c2)c1
inactive: outcome [1] | Potency [2] | Potency [19] | Potency [5] | Potency [17] | Potency [6] | Potency [7] | Potency [8] | Potency [9] | max response [20] 5.97% | Potency [18] | Potency [10] | Potency [11] | Potency [12] | Potency [13] | Potency [14] | Potency [15] | Potency [16]

CN(C)C1CSSSC1
inactive: outcome [1] | Potency [2] | Potency [3] | activity change, positive = activation [4] -13.3% | Potency [5] | Potency [17] | Potency [6] | Potency [7] | Potency [18] | Potency [10] | Potency [11] | Potency [12] | Potency [13] | Potency [14] | Potency [15] | Potency [16]

Nc1ccc([N+](=O)[O-])cc1Cl
inactive: outcome [1] | Potency [2] | Potency [19] | Potency [5] | Potency [17] | Potency [6] | Potency [7] | Potency [8] | Potency [9] | max response [20] -7.63% | Potency [18] | Potency [10] | Potency [11] | Potency [12] | Potency [13] | Potency [14] | Potency [15] | Potency [16]

Cn1cc(C2=C(c3cn(C4CCN(Cc5ccccn5)CC4)c4ccccc34)C(=O)NC2=O)c2ccccc21
inactive: outcome [1] | Potency [2] | activity change, positive = activation [4] -11.8% [at 42.5 µM] | Potency [17] | Potency [7] | Potency [8] | Potency [18] | Potency [12] | Potency [14] | Potency [15] | Potency [16]

O=C(NC(=O)c1c(F)cccc1F)Nc1cc(Cl)c(OC(F)(F)C(F)F)c(Cl)c1
inactive: outcome [1] | Potency [2] | Potency [19] | Potency [5] | Potency [17] | Potency [6] | Potency [7] | Potency [8] | Potency [9] | Potency [18] | Potency [10] | Potency [11] | Potency [12] | Potency [13] | Potency [14] | Potency [15] | Potency [16]

ClC1=C(Cl)C2(Cl)C3C(Cl)C(Cl)CC3C1(Cl)C2(Cl)Cl (configuration not stated)
active: Potency [2] 89.5 µM and 101 µM | Potency [3] 60.9 µM and 54.5 µM | Potency [5] 48.8 µM | Potency [7] 48.8 µM and 49 µM | Potency [8] 48.8 µM and 49 µM | Potency [20] 48.8 µM | Potency [15] 48.8 µM and 49 µM
inactive: outcome [1] | activity change, positive = activation [4] -78.9% and -65.6% | Potency [14] | Potency [16]

ClC(Cl)=C(Cl)Cl
inactive: outcome [1] | Potency [2] | Potency [19] | Potency [5] | Potency [17] | Potency [6] | Potency [7] | Potency [8] | Potency [9] | max response [20] 0.0111% | Potency [18] | Potency [10] | Potency [11] | Potency [12] | Potency [13] | Potency [14] | Potency [15] | Potency [16]

CC(C)(C)C(O)/C(=C\c1ccc(Cl)cc1Cl)n1cncn1 (configuration not stated)
inactive: outcome [1] | activity change, positive = activation [4] -63.4% | Potency [17] | Potency [14]
active: Potency [2] 122 µM | Potency [3] 33 µM | Potency [5] 29.7 µM | Potency [8] 29.7 µM | Potency [20] 26.5 µM | Potency [13] 52.8 µM

CC(=O)Nc1ccc2c(c1)Cc1ccccc1-2
inactive: outcome [1] | Potency [2] | Potency [19] | Potency [5] | Potency [17] | Potency [6] | Potency [7] | Potency [8] | Potency [9] | max response [20] -12.3% | Potency [18] | Potency [10] | Potency [11] | Potency [12] | Potency [13] | Potency [14] | Potency [15] | Potency [16]
